High-throughput results: PubChem BioAssay, National Center for Advancing Translational Sciences (NCATS)
Marburg entry inh – qHTS for inhibitors of binding or entry into cells for Marburg Virus; Marburg virus pseudotyped entry inhibition, cell reporter; Potency, µM (titrated, usually from 37.8 µM), for the others: top-dose activity change, negative = inhibition, hits mostly inhibitors; 300,000 compounds, 1.8% hits; calls by dose curve; tested in HEK293 cells
FMDV antiviral – High Throughput Screening for Foot and Mouth Disease Virus Antivirals; FMDV antiviral cell-based qHTS; Potency, µM (titrated, usually from 57.9 µM), without a hit: at the highest dose activity change, negative = inhibition, most hits filed as inhibitors; 410,000 compounds, 1.2% hits; calls by dose curve; tested in HEK293T cells; also: read-out not given here; nearly all actives have a fitted effect of over 45% in size
VACV mCherry inh – qHTS for Stage-Specific Inhibitors of Vaccinia Orthopoxvirus: mCherry Reporter Primary qHTS; Vaccinia virus mCherry reporter infection, fluorescence; Potency, µM (doses to about 36.5 µM), without a hit: at the highest dose activity change, negative = inhibition, usual class: inhibitors; 310,000 compounds, 0.63% hits; AID 720579, 2013; calls by dose curve; tested in A549 cells; also: nearly all actives have a fitted effect of over 35% in size
Lassa entry inh – qHTS for Inhibitors of binding or entry into cells for Lassa Virus; Lassa virus pseudotype entry inhibition, cell reporter; Potency, µM (highest dose often 37.9 µM), for the others: at the top dose activity change, negative = inhibition, usual class: inhibitors; 300,000 compounds, 1.2% hits; AID 540256, 2011; calls by dose curve; tested in HEK293 cells; also: nearly all actives have a fitted effect of over 50% in size
Sm TGR inh – qHTS Assay for the Inhibitors of Schistosoma Mansoni Peroxiredoxins | Potency, µM (titrated, usually from 114 µM), for inactives: at the top dose activity change, negative = inhibition, usual class: inhibitors | Schistosoma mansoni thioredoxin glutathione reductase (TGR), Q962Y6 | 360,000 compounds, 3% hits | AID 485364, 2010 | purified TGR, DTNB reduction, TNB absorbance 405 nm; active = well fitted inhibition curve with a large enough effect; inconclusive = small, poorly fitted or top-dose-only effect; inactive = no such curve, though single readings can be large or run the other way; also: nearly all actives have a fitted effect of over 60% in size
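TGR 20 nM + NADPH 100 uM (dispensed conc.), cpd preinc 15 min RT; start with NADPH (500 uM addition) then DTNB (15 mM addition). Kinetic TNB absorbance, 405 nm filter. Four-parameter Hill fit across titration.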
VACV Venus inh – qHTS for Stage-Specific Inhibitors of Vaccinia Orthopoxvirus: Venus Reporter Primary qHTS. Potency, µM (top dose mostly 36.5 µM), for inactives: at the top dose activity change, negative = inhibition, most hits filed as inhibitors. 330,000 compounds, 0.46% hits. Vaccinia virus Venus reporter expression, fluorescence; calls by dose curve; tested in A549 cells; also: nearly all actives have a fitted effect of over 30% in size
An asterisk follows results filed as active; i = inactive; u = inconclusive; x = no result shown; [ ] = remark or other dose. Only some compounds are listed: those with a hit (about 5.4% of all), similar ones and a draw of the others. % is scaled to controls: 0 for no effect and ±100 for the full control effect; potency is read from the fitted curve at half-maximal effect.

SMILES	Marburg entry inh	FMDV antiviral	VACV mCherry inh	Lassa entry inh	Sm TGR inh	VACV Venus inh
Cc1csc(NC(=O)C2CSC3(C)CCC(=O)N23)n1 (configuration not stated)	u	4%	i	10%[46.1 µM]	-21%	-9%
CNC(=O)/C=C1\NC(C)(C)Cc2c1ccc1ccccc21	u	u	x	2%	u	u
Cc1ccsc1/C=N/NC(=O)c1ccc2c(c1)OCCO2	3.2µM*	-15%	i	u	9%	-9%
CC(NC(=O)CCl)c1ccccc1Br (configuration not stated)	u	u	-30%	-27%[46.1 µM]	16µM*	-4%
Cn1nnc2c[n+](CC(=O)c3ccc4ccccc4c3)cc(Br)c21	11µM*	u	u	u	u	u
CCOc1ccc(-n2c(C)nc3cc(C(=O)NCC4CCCO4)ccc32)cc1 (configuration not stated)	u	2%	-13%	5µM*	4%	-7%
COc1ccc(CCNC(=O)c2ccc3c(c2)N(Cc2ccc(F)cc2)C(=O)c2ccccc2S3(=O)=O)cc1OC	10µM*	-1%	-17%	-27%[46.1 µM]	-15%	-5%
C#CCn1c(/C=C/c2ccc(Cl)cc2)nc2ccccc21	u	-21%	-18%	u	-2%	-10%
CCOC(=O)c1cc(-c2ccco2)nc2c1c(C)nn2-c1ccccc1	-2%[46.1 µM]	-16%	-15%	2%	8.9µM*	-4%
Fc1ccc([C@@H]2Nc3ccccc3[C@@H]3C=CC[C@@H]32)cc1	u	-2%	10%	-2%[46.1 µM]	5.6µM*	-2%
CCOC(=O)C(=Cc1ccc(-c2ccsc2C(=O)OC)o1)C(=O)OCC	-11%	32µM*	x	7%	2%	x
Cc1ccc(C)n1-c1c(C(=O)NCCCN2CCN(c3ccc(F)cc3)CC2)sc2ncccc12	x	u	-14%	-22%[46.1 µM]	0%	-13%
COc1ccc(CNC(=O)Cn2ccc3cc(S(=O)(=O)N4CCCCC4)ccc32)cc1OC	x	-2%	-12%	24%[46.1 µM]	-2%	-6%
O=C(NCC1CCCO1)c1cccc2c1C(=O)c1ccc(N3CCC(Cc4ccccc4)CC3)cc1S2(=O)=O (configuration not stated)	x	13µM*	u	x	x	14%
CCOc1ccccc1/C=C/C(=O)NCC(=O)N1CCC(N(C)C2CCCCC2C)CC1 (configuration not stated)	-16%[46.1 µM]	-13%	-24%	-2%[46.1 µM]	6.3µM*	-18%
CCC(=O)Nc1ccc(C)cc1-c1nc2ccccc2n(C(C)C(=O)Nc2ccccc2CC)c1=O (configuration not stated)	-2%[46.1 µM]	u	-12%	6%[46.1 µM]	-1%	-5%
COC(=O)c1c(C)[nH]c(O)c1C=Nc1ccc(C#N)cc1	x	13%	x	x	13µM*	x
CN1C(=O)c2oc3ccccc3c(=O)c2C1c1ccncc1 (configuration not stated)	9%	-6%	i	u	45µM*	7%
CCOC(=O)N1CCC(NC(=O)c2cnn(-c3ccc(C)cc3)c2C2CCN(C(=O)OC(C)(C)C)CC2)CC1	x	-2%	-14%	-1%[46.1 µM]	u	-12%
Cc1ccc2nsnc2c1NC(=S)NC(=O)c1ccco1	-19%	-16%	-3%	-13%	45µM*	-2%
O=C(/C=C/c1ccco1)Nc1ccc2nc3n(c(=O)c2c1)CCCC3	x	38%	x	x	32µM*	x
CCN(CC)CCOC(=O)C1(C2CCCCC2)CCCCC1	13µM*	0%	-5%	u	-15%	-19%
CC1=Nc2cc(C(=O)NCCc3ccc(Cl)cc3)ccc2Sc2c(C)ccc(C)c21	u	-27%	u	u	0%	-24%
CN1CCCc2cc(/C=C/c3ccnc4ccccc34)ccc21	x	x	-10%	x	x	33%
CCC(O)CNC(=O)c1cnn(-c2ncc3c(n2)-c2ccccc2CCC3)c1C1CC1 (configuration not stated)	x	38%	-5%	x	x	-6%
CC(C)N(Cc1nc(-c2ccc(Cl)cc2)no1)C(=O)c1ccc(C(C)(C)C)cc1	-26%[46.1 µM]	-14%	3%	20%[46.1 µM]	0%	2%
O=C(Nc1cc(C(=O)Nc2ccc(S(=O)(=O)O)cc2S(=O)(=O)O)cc(C(=O)Nc2ccc(S(=O)(=O)O)cc2S(=O)(=O)O)c1)Nc1cc(C(=O)Nc2ccc(S(=O)(=O)O)cc2S(=O)(=O)O)cc(C(=O)Nc2ccc(S(=O)(=O)O)cc2S(=O)(=O)O)c1	13µM*	-4%	-5%	x	x	-21%
Cc1ccccc1C(=O)O/N=C(\N)c1ccccc1	u	11µM*	0%	u	1%	-2%
O=C(/C=C/c1ccc(F)cc1)N1CCN(S(=O)(=O)/C=C/c2ccccc2)CC1	-14%[46.1 µM]	-12%	-11%	15%	0%	-2%
